Measurements taken from PubChem BioAssay (NCATS).
Values joined by “and” are separate entries in the source; they are usually repeats but may differ in a detail not shown here. Identical values can stand only once. Records with an inconclusive call do not appear. A number with no mark means an inactive call. Calls follow the shape of the full dose curve.

Molecular target: Bile acid receptor (Homo sapiens) (UniProt Q96RI1)
Assay: qHTS assay for small molecule agonists of farnesoid X receptor signaling (AID 588527);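 also: series mostly up to about 77 µM; 0% = vehicle basal and 100% = reference agonist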
Conditions: HEK293T FXR-UAS-bla, beta-lactamase ratio, 16 h; activation: active compounds read high
In short: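 FXR-UAS-bla HEK293T, 10% dialyzed FBS; cpds up to 92 uM titration, 16 h 37 C; CCF4 dye 2 h RT; fluorescence. Normalized to chenodeoxycholic acid 100 uM (100%) and DMSO (0%); Hill fit gives EC50, efficacy.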

Bile acid receptor (Homo sapiens), sequence (Q96RI1 whole entry, looked up): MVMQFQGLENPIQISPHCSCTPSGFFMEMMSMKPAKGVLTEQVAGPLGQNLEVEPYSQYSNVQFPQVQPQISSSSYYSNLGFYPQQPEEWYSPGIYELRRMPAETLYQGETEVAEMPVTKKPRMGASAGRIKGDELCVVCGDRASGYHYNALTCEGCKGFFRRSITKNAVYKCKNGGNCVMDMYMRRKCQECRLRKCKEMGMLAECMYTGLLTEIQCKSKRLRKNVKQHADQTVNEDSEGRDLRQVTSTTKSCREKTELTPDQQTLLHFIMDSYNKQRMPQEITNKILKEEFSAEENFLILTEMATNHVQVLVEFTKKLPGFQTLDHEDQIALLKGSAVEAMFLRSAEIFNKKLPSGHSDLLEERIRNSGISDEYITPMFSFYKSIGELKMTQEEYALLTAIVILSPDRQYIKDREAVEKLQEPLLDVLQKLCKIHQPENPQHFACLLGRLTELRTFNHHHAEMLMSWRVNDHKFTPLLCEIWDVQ

Compound | activation
CC(C)(C)OC=O | -2.91%
CO[Si](CCCNCCC[Si](OC)(OC)OC)(OC)OC | 1.6%
Cc1ccc(C(C)(C)C)c(O)c1 | -1.53%
O=C1OC(=O)c2ccccc21 | 1.95%
Oc1ccc(Nc2ccccc2)cc1 | 0.593%
O=Cc1ccccc1Cl | 0.21%
CC(C)OC(=O)c1ccccc1C(=O)OC(C)C | 0.429%
C=CCOC(=O)CCCCCCCC | -1.24%
CCN(Cc1c(F)cccc1Cl)c1c([N+](=O)[O-])cc(C(F)(F)F)cc1[N+](=O)[O-] | 8.75%
CCOC(=O)C(C)Oc1ccc(Oc2cnc3cc(Cl)ccc3n2)cc1 (stereo not given) | -3.91%
COc1ccc(C(=O)Nc2ccccc2)cc1[N+](=O)[O-] | -2.07%
CCC(C)(C)C(=O)O | 0.339%
Cc1nc2ccc(Cl)cc2[nH]1 | -1.36%
CCCCCCCCCCCCO | -2.63%
CCN(CC)c1ccc(N)cc1 | -0.874%
CC1CCC2CC1C2(C)C (stereo not given) | 3.3%
CNC(=O)c1ccccc1 | 3.12%
O=C1c2ccccc2C(=O)C1(O)O | 2.64%
CCCCOC(=O)COc1ccc(Cl)cc1Cl | -5.91% and -0.513%
CC(=O)Nc1ccc(C(=O)CCl)cc1 | 2.69%

Compound | activation
O=C(O)C1(C(=O)Nc2ccc(Cl)cc2Cl)CC1 | -11.8%
CC(=O)O[C@@H]1CC(C)=C2[C@H]1[C@H](C)CC[C@H]2/C=C(\C)C(=O)O | 0.825%
CC(/C=C/C=C(C)/C=C/C(=O)O)=C\C=C\C=C(C)\C=C\C=C(C)\C=C\C(=O)O | 3.47%
CC(C)c1ccc(C(C)C)cc1 | 2.92%
C1=C/CC/C=C/CC/C=C/CC/1 | -1.27%
CC/C=C/C/C=C/C/C=C/CCCCCCCC(=O)OCC | 1.74%
O=S(=O)(O)c1ccc(N=Nc2c(O)ccc3cc(S(=O)(=O)O)ccc23)cc1 | -1.3%
C=CCCCCCC | -0.782%
O=P(O)(O)O | 0.993%
CC1(C)[C@@H]([C@@H](Br)C(Br)(Br)Br)[C@H]1C(=O)O[C@H](C#N)c1cccc(Oc2ccccc2)c1 | 6.35%
CCCCCCCCCCCC(=O)OC | 11.1%
Cc1c(N)cccc1Cl | -0.769%
CC(C)(C)CC(C)(C)c1ccc(OCCO)cc1 | 2.48%
CCO[Si](CCCN)(OCC)OCC | -1.61% and 1.5%
CC(C)c1ccccc1 | -3.82%
c1ccc2c(c1)Cc1ccccc1-2 | 0.0131%
O=C(O)c1ccc2c(c1)C(=O)OC2=O | -5.89%
CC[C@H](C)C1O[C@]2(C=C[C@@H]1C)C[C@@H]1C[C@@H](C/C=C(\C)[C@@H](O[C@H]3C[C@H](OC)[C@@H](O[C@H]4C[C@H](OC)[C@H](NC(C)=O)[C@H](C)O4)[C@H](C)O3)[C@@H](C)/C=C/C=C3\CO[C@@H]4[C@H](O)C(C)=C[C@@H](C(=O)O1)[C@]34O)O2 (stereo not given in full) | 6.91%
COc1cccc(N)c1 | 2.13%
CCOCCOCCOCCO | 2.46%
